Measured values as given in PubChem BioAssay (NCATS).
Records with an inconclusive call do not appear. Active and inactive are the calls of the source. The call rests on the fitted dose curve; in most records, active means well fitted cell-killing curve with a large enough effect; inconclusive means small, poorly fitted or top-dose-only effect, or effect the other way; inactive means no such curve, though single readings can be large or run the other way. Residues, ends and D or L forms follow the SMILES beside them. *: point of attachment. Cbz = O=C(OCc1ccccc1)*

Test: qHTS of pediatric cancer cell lines to identify multiple opportunities for drug repurposing: Confirmatory screen for NB-EBc1 cells (AID 1347115);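 further: cells exposed to compound for 48 h before the viability read; nearly all actives have a fitted effect of over 45% in size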
Conditions: NB-EBc1 neuroblastoma cells, viability (cytotoxicity); series mostly up to 45.9 µM
Excerpt: Drug repurposing or repositioning has been offered as a strategy for drug development in oncology programs. This approach has special potential for childhood cancers and other rare or orphan diseases, where the expected return on new drug development has been a disincentive to pharmaceuticals.
In this project we exploit the poly-pharmacology of drugs to discover new indications via phenotypic screening of a panel of 19 well-characterized cell lines derived from solid tumors seen in children and adolescents. The goal is to identify approved drugs with previously unrecognized anticancer properties that has the potential to reveal new mechanisms and biological processes involved in carcinogenesis or drug resistance. We employed a titration-based paradigm (quantitative high-throughput screening or qHTS), where all compounds were tested at multiple concentrations for their effect on cell viability. Concentration-response curves (CRCs) were derived directly from the primary screen, and both potency and efficacy values were used to identify compounds with robust bioactivity profiles. We screened the NIH Chemical Genomics Center (NCGC) Pharmaceutical Collection (NPC) and Mechanism Interrogation Plate (MIPE) small molecule collections of approved and investigational compounds against these cell lines; and measured metabolically active cells after 48 hours of compound treatment as a proxy for cell viability.
Assay Submitter: Nathalia J. Martinez, National Center for Advancing Translational Sciences, National Institutes of Health, Rockville, MD, USA; email: natalia.martinez@nih.gov
[1] Shen, M et al. Quantitative high-throughput phenotypic screening of pediatric cancer cell lines identifies multiple opportunities for drug repurposing. Oncotarget 2017 Dec 19;9(4):4758-4772. PMID 29435139.
The cells were obtained from University of North Carolina (UNC), Pediatric Preclinical Testing Program (PPT), and Coriell Institute (CI).
qHTS cell viability assay:
Cells were assayed in growth media at a density of 500-1,000 cells/well. Five microliters of cells were dispensed into 1,536-well, white, solid-bottom, TC-treated plates (Greiner Bio One) using a multidrop dispenser and incubated at 37 degrees C, 5% CO2, under a humidified atmosphere for 5 hours. Twenty-three nanoliters of compounds and controls (neutral control DMSO or positive control bortezomib at final concentration of 2.3 µM) were subsequently transferred by Kalypsys pintool. For primary screens, the MIPE collection was tested at 11-point dilutions (final concentrations range from 0.78 nM to 46 µM) and the NPC collection at 8-point dilutions (final concentrations range from 0.59 nM to 46 µM). Compounds tested in follow-up screens were assayed at 11-point dilutions. Cells were incubated for 48 hours, followed by addition of 3 µL of CellTiter-Glo (Promega). After a 15 min incubation at room temperature, samples were analyzed for luminescence intensity using a ViewLux High-throughput CCD imager equipped with clear filters.
Potency means the concentration at half of the fitted maximal effect.

SMILES | Potency
N#CNC(=NCCCCCCOc1ccc(Cl)cc1)Nc1ccncc1 | 41.4 nM (active)
CC1(C)O[C@@H]2C[C@H]3[C@@H]4CCC5=CC(=O)C=C[C@]5(C)[C@@H]4[C@@H](O)C[C@]3(C)[C@]2(C(=O)CO)O1 | inactive
CC(=O)N1CCN(c2ccc(OCc3nn(C)c(C)c3-c3cccc4c(CCCOc5cccc6ccccc56)c(C(=O)O)n(Cc5cccnc5)c34)cc2)CC1 | inactive
CC[C@]12C=CCN3CC[C@@]4(c5cc([C@@]6(C(=O)OC)C[C@H]7C[C@@H](C(C)(F)F)CN(Cc8c6[nH]c6ccccc86)C7)c(OC)cc5N(C)[C@H]4[C@@](O)(C(=O)OC)[C@H]1OC(C)=O)[C@@H]32 | inactive
Cn1cnc(=N)c2[nH]cnc21 | inactive
CC(=O)ON=C1C(c2c(O)[nH]c3cc(Br)ccc23)=Nc2ccccc21 | 16500 nM (active)
C[C@@]12C(=O)OC(=O)[C@@]1(C)C1CCC2O1 | 2080 nM (active)
C[C@@H](Oc1ccc2[nH]nc(C=Cc3cnn(CCO)c3)c2c1)c1c(Cl)cncc1Cl | 13100 nM (active)
C[C@H](NCc1ccc2c(c1)nc(NC(=O)c1ccc(-c3cn[nH]c3)s1)n2CCc1ccccc1)C(C)(C)C | 1310 nM (active)
CN(C)c1ccc(C(=O)NCCCCCCC(=O)NO)cc1 | 2330 nM (active)
COC(=O)C=CC(=O)OC | 20800 nM (active)
C[C@H]1[C@@H](OC(=O)CCC(=O)O)O[C@@H]2O[C@@]3(C)CC[C@@H]4[C@H](C)CC[C@@H]1[C@@]24OO3 | 5220 nM (active)
CC(C)N1[N]C(=C2C=c3cc(O)ccc3=N2)c2c(N)ncnc21 | 4140 nM (active)
CS[C@H]1SC[C@@H]2C(=O)N(C)[C@H](C(C)C)C(=O)OC[C@H](NC(=O)c3cnc4ccccc4n3)C(=O)N[C@H](C)C(=O)N(C)[C@@H]1C(=O)N(C)[C@H](C(C)C)C(=O)OC[C@H](NC(=O)c1cnc3ccccc3n1)C(=O)N[C@H](C)C(=O)N2C | inactive
CO[C@@H]1[C@@H](O)[C@H](O)[C@@H](n2c3c(Cl)cccc3c3c4c(c5c6cccc(Cl)c6[nH]c5c32)C(=O)NC4=O)O[C@@H]1CO | 1470 nM (active)
CNC(=O)c1ccc(Nc2cc(Nc3ccccc3S(=O)(=O)C(C)C)c3cc[nH]c3n2)nc1 | 5850 nM (active)
CCS(=O)(=O)Nc1ccc2[nH]c(O)c(C(=Nc3ccc(CN4CCCCC4)cc3)c3ccccc3)c2c1 | 4650 nM (active)
COc1cc(C[C@@H](CO)[C@H](CO)Cc2ccc(O)c(OC)c2)ccc1O | inactive
COc1ccc(S(=O)(=O)Nc2cccnc2Nc2ccc(O)cc2)cc1 | 2330 nM (active)
NS(=O)(=O)OC[C@@H]1C[C@@H](n2ccc3c(N[C@H]4CCc5ccccc54)ncnc32)C[C@H]1O | inactive

SMILES | Potency
C=CCNC1=C2C[C@@H](C)C[C@H](OC)[C@@H](O)[C@@H](C)C=C(C)[C@H](OC(N)=O)[C@@H](OC)C=CC=C(C)C(=O)NC(=CC1=O)C2=O | 7370 nM (active)
O=C(O)C[C@H](O)C[C@H](O)C=Cc1c(C2CC2)nc2ccccc2c1-c1ccc(F)cc1 | inactive
COc1ccc(C(C)=O)c(O)c1 | inactive
COc1ccc2c(c1OC)C(=O)OC2[C@H]1c2c(cc3c(c2OC)OCO3)CCN1C (stereo not given in full) | inactive
COc1cccc2c1C(=O)c1c(O)c3c(c(O)c1C2=O)C[C@@](O)(C(=O)CO)C[C@@H]3O[C@H]1C[C@H](N)[C@H](OC2CCCCO2)[C@H](C)O1 (stereo not given in full) | 1650 nM (active)
CCN(CC)CCNC(=O)c1c(C)[nH]c(C=C2C(=O)Nc3ccc(F)cc32)c1C | inactive
CCc1cc(C(C)=NOCc2ccc(C3CCCCC3)c(C(F)(F)F)c2)ccc1CN1CC(C(=O)O)C1 | inactive
C#CCC(Cc1cnc2nc(N)nc(N)c2n1)c1ccc(C(=O)N[C@@H](CCC(=O)O)C(=O)O)cc1 (stereo not given in full) | 369 nM (active)
Cc1cnc(Nc2ccc(N3CCN(C)CC3)cc2)nc1Nc1cccc(S(=O)(=O)NC(C)(C)C)c1 | 14700 nM (active)
N#Cc1c(C2CCNCC2)cc(-c2c(O)cccc2OCC2CC2)nc1N | inactive
CC(C)(O)Cn1c(NC(=O)c2ccc(-c3cn[nH]c3)s2)nc2cc(CN3CCOCC3)ccc21 | 1040 nM (active)
C=Cc1c(C)c2cc3nc(cc4[nH]c(cc5nc(cc1[nH]2)C(C)=C5CCC(=O)O)c(CCC(=O)OC)c4C)[C@@]1(C)C3=CC=C(C(=O)OC)[C@H]1C(=O)OC | inactive
CC(C)C[C@@H](C=O)NC(=O)[C@H](CC(C)C)NC(=O)[C@H](CC(C)C)NC(=O)OCc1ccccc1 (Cbz-Leu-Leu-Leu-aldehyde) | 1470 nM (active)
CC(C)C[C@H](NC(=O)[C@@H](NC(=O)c1cccc(-c2ccccc2)n1)[C@@H](C)O)B(O)O | 58.5 nM (active)
O=C1NC(=O)C(=Cc2ccc3nccc(-c4ccncc4)c3c2)S1 | inactive
C=C1C(=CC=C2CCC[C@]3(C)[C@@H]([C@H](C)CCCC(C)(C)O)CC[C@@H]23)C[C@@H](O)C[C@@H]1O | 2610 nM (active)
COc1cc(O)c2c(c1)C1OC1C[C@H](O)[C@H](O)C(=O)C=CC[C@H](C)OC2=O (stereo not given in full) | 5850 nM (active)
O=C(C=CC#Cc1cccc(NS(=O)(=O)c2ccccc2)c1)NO | 5850 nM (active)
Cc1ccc([N+](=O)[O-])cc1S(=O)(=O)N(C)N=Cc1cnc2ccc(Br)cn12 | 293 nM (active)
O=S(=O)(O)CCSSCCS(=O)(=O)O | inactive
